Screening results: PubChem BioAssay, National Center for Advancing Translational Sciences (NCATS)
GPT2 inh: Primary qHTS assay for inhibitors of Glutamate pyruvate transaminase 2 (GPT2); Recombinant GPT2, coupled pyruvate oxidase/HRP Amplex Red fluorescence; Potency, µM (top dose mostly 57.7 µM), for inactives: top-dose activity change, negative = inhibition, hits mostly inhibitors; hit rate 0.25% among 100,000; note: nearly all actives have a fitted effect of over 60% in size
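Fluorescence read-out: pyruvate from GPT2 turnover coupled to pyruvate oxidase, HRP and Amplex Red (0.2mM ThPP, 0.2U/mL PO and HRP, 50uM Amplex final). Substrates 250uM a-KG, 2mM L-alanine; enzyme 10ng/uL; 30 min RT.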
NIH3T3 tox: Cytotoxic Profiling in NIH 3T3 Cell Line of Diverse Libraries Using Quantitative High-Throughput Screening; NIH 3T3 viability, CellTiter-Glo ATP luminescence, 48-72 h; Potency, µM (highest dose often 96.7 µM), for inactives: at the top dose activity change, negative = cytotoxicity, actives largely listed as inhibitors; hit rate 4.3% among 94,000; note: nearly all actives have a fitted effect of over 55% in size
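ATP-dependent luminescence (CellTiter-Glo) served as the viability signal for NIH 3T3 cells treated with compound for 48 or 72 hr at 37 °C.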
Luciferase inh: Firefly luciferase inhibition profiling of diverse chemical library using quantitative high-throughput screening. AID 1347043, 2019. purified P. pyralis luciferase, luminescence, biochemical. hit rate 2.5% among 76,000. Potency, µM (doses to about 115 µM), most hits filed as inhibitors; note: nearly all actives have a fitted effect of over 65% in size
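Purified 10nM P. pyralis luciferase with 10uM D-luciferin and 10uM ATP in 50mM Tris acetate pH 7.5, 10mM Mg acetate, 0.01% Tween-20, 0.05% BSA. qHTS titration; luminescence read by CCD imager.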
NPR1 antag: Natriuretic polypeptide receptor (hNpr1) antagonism - Primary qHTS; hit rate 1.6% among 76,000; Atrial natriuretic peptide receptor 1 (Homo sapiens), P16066; Potency, µM (top dose mostly 46.3 µM), inactives show top-dose activity change, negative = inhibition, most hits filed as inhibitors; HEK293 hNpr1 GloSensor cGMP, ANP-stimulated luminescence; calls by dose curve; note: nearly all actives have a fitted effect of over 60% in size
Target sequence (P16066 whole entry, looked up): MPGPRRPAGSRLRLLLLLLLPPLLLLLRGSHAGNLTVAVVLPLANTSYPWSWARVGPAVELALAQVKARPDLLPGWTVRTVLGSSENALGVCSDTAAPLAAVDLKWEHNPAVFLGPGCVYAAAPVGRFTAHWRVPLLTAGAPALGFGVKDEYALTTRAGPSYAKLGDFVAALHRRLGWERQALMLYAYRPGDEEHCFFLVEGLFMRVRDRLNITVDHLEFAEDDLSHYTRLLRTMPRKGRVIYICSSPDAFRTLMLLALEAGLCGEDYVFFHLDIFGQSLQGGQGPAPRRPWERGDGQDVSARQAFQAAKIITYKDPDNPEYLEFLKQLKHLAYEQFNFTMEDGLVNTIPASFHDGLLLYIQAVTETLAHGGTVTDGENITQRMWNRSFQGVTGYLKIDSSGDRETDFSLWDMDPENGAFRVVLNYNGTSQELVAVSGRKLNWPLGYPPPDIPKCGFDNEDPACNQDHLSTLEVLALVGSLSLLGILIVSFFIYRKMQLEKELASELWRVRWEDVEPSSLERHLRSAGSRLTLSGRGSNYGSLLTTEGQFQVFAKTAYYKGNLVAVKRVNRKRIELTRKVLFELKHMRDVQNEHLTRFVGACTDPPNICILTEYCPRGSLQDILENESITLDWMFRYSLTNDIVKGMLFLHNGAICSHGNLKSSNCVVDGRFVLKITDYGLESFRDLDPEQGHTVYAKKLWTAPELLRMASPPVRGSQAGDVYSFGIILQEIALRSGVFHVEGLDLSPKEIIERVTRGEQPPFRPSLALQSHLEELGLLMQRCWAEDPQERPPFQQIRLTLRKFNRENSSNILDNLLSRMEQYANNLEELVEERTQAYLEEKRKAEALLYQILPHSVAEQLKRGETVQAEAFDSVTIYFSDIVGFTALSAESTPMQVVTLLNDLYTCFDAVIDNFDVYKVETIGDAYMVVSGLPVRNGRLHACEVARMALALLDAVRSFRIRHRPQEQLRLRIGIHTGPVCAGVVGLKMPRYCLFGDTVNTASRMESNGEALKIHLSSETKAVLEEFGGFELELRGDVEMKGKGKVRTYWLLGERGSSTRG
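Compound pre-incubated 30 min at room temperature on GloSensor-loaded HEK293 cells stably carrying hNpr1 and the pGS-40F cGMP biosensor. Stimulation uses hNppA at 0.1 nM final; luminescence is taken at baseline and 20 min post-agonist.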
HEK cytotox: Cytotoxic Profiling in HEK 293 Cell Line of Diverse Libraries Using Quantitative High-Throughput Screening; HEK 293 viability, ATP luminescence (CellTiter-Glo), 48-72 h; Potency, µM (doses to about 115 µM), for the others: at the top dose activity change, negative = cytotoxicity, most hits filed as inhibitors; hit rate 6.6% among 94,000; note: nearly all actives have a fitted effect of over 60% in size
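Cells seeded first (HEK 293, 250 cells/well), then compound added by pintool. Incubation ran 48 or 72 hr at 37 degree Celsius. CellTiter-Glo was added and luminescence imaged after 10 min at room temperature.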
Active calls of the source: *; i = inactive; ? = inconclusive; . = not tested or not shown; [ ] = remark or other dose. Hits are enriched below; roughly 10% of the tested compounds scored in any of these assays. Unless noted, calls come from the whole dose curve; as a rule, active = well fitted curve in the direction sought with a large enough effect; inconclusive = small, poorly fitted or top-dose-only effect, or another doubt; inactive = no such curve, though single readings can be large; an effect the other way counts as inactive or inconclusive. % is set by controls: 0 for no effect and ±100 for the full control effect; potency is the fitted concentration of half-maximal effect.

SMILES | GPT2 inh | NIH3T3 tox | Luciferase inh | NPR1 antag | HEK cytotox
O=C(c1cc2cn(C3CC3)cc2s1)N1CCc2ccccc2C1 | 2% | ? | i | -1% | 89µM*
O=C(NC1CCN(c2nccc(Nc3ccccc3Cl)n2)CC1)c1ccc(C(F)(F)F)cc1 | i | 32µM* | . | . | 40µM*
Cc1noc(-c2ccccc2Cl)c1C(=O)NCCC(c1ccccc1)c1ccccc1 | 5% | 28µM* | i | -5% | 25µM*
CC(C)C[C@@H]1N[C@H](C(=O)NC2CC2)Cc2cn(Cc3nccn3C)c3cccc1c23 | -3%[88.5 µM] | ? | i | -7%[70.6 µM] | ?
CC1=C[C@@H](CN2CCN(c3ncccn3)CC2)[C@H](C(C)C)C[C@H]1Cc1nnc(-c2ccc(N(C)C)cc2)o1 | -19% | ? | i | -20% | 28µM*
NCc1cccc(-c2cccc(Cl)c2)c1 | -9%[88.5 µM] | 89µM* | . | . | ?
CCCCc1cc(C[C@H]2CNCC[C@H]2CC(=O)NCCNC(C)=O)no1 | -5%[88.5 µM] | 3%[174 µM] | i | 7%[70.6 µM] | i
COc1ccc(CNC[C@H]2O[C@H](Cc3cc(-c4ccccc4)on3)CC[C@@H]2O)cc1 | 0%[88.5 µM] | 40µM* | i | -19%[70.6 µM] | 89µM*
CN1C[C@H](O)C[C@H]1c1nnc2n1CCN(C(=O)CCc1c[nH]c3ccccc13)CC2 | -11% | 2% | i | 4% | 2%
Cn1cc(CN2CCOC[C@H]2c2ncc(C(C)(C)C)[nH]2)c2ccccc21 | ? | ? | i | 2%[70.6 µM] | 63µM*
c1ccc(CN2CCC[C@H]2c2nc(-c3ccc(N4CCOCC4)nc3)no2)cc1 | -2%[88.5 µM] | -4%[174 µM] | i | 3%[70.6 µM] | 89µM*
Cc1noc(-c2ccccc2Cl)c1C(=O)NCCOc1ccccc1 | i | ? | i | 3% | ?
CN(Cc1ccccc1)C1CCOC2(CCN(S(=O)(=O)c3ccc(F)cc3)CC2)C1 (centres undefined) | i | ? | i | 0% | ?
CC1=C[C@@H](CNC(=O)c2ccccc2)[C@H](C(C)C)C[C@H]1Cc1nc2ccccc2n1C | -1%[88.5 µM] | 32µM* | i | ? | 25µM*
Cn1ccc(NC(=O)C2(C)CCc3cnc(NCc4ccccc4)nc32)n1 (centres undefined) | 4%[88.5 µM] | 20µM* | i | -5%[70.6 µM] | ?
Cn1cccc1C(=O)NC1CCc2nn(C)c(=O)n2CC1 (centres undefined) | -18% | 3% | i | 1% | -4%
COc1ccc(F)cc1-c1cccc(C(=O)NCCNC(=O)c2cccc(Cl)c2)c1 | 3% | ? | . | . | 20µM*
COc1ccc(C(C)NC(=O)c2ccc(Cn3ccn4nc5c(c4c3=O)CCCC5)cc2)cc1 (centres undefined) | 3% | -20% | i | -25% | ?
CC(C)CNc1ccc2c(n1)C(C)(C(=O)NC1CCN(C)CC1)CN(Cc1ccccc1)C2 (centres undefined) | -6% | 32µM* | i | 4% | ?
O=C(NCCc1ccc(Cl)cc1)c1ccc2nnc(-c3ccc(OC(F)(F)F)cc3)n2c1 | i | -22% | . | . | 79µM*
CCN1c2cc(C(=O)Nc3ccc(C(C)C)cc3)ccc2C(=O)N2CCCCC21 (centres undefined) | 1% | ? | ? | 4% | 18µM*
CC1(C(=O)N2C[C@@H](Oc3ccccc3)C[C@H]2C(=O)NC2CC2)CCCCC1 | -2% | -16% | i | 6% | -20%
CNC(=O)CCn1ncc2cc(OCc3ccccc3-c3ccccc3C)ccc21 | -3%[88.5 µM] | ? | i | -18%[70.6 µM] | ?
Cc1ccc(-c2nnc3ccc(N(C)c4cccc(C)c4)nn23)nc1 | 2%[88.5 µM] | ? | i | -1%[70.6 µM] | 56µM*
O=C(Cn1cccc1-c1nc(-c2ccccc2)no1)NCCCc1ccccc1 | i | -3% | i | -17% | 45µM*
SMILES | GPT2 inh | NIH3T3 tox | Luciferase inh | NPR1 antag | HEK cytotox
O=C(NC1CCCC1)N1CCN(c2nccc(Nc3ccccc3Cl)n2)CC1 | 4% | ? | . | . | 40µM*
O=C(NCc1cccc(F)c1)C1CCCCN1Cc1ccc(-c2ccsc2)cc1 (centres undefined) | -14% | 28µM* | . | . | 40µM*
COc1ccc(-c2ccc(C(=O)N[C@@H]3COCC[C@H]3OC)o2)cc1 | i | -29% | 35µM* | -2% | -20%
FC(F)(F)Oc1ccc(-c2cnc([C@@H]3COCCN3Cc3ncc[nH]3)[nH]2)cc1 | -9%[88.5 µM] | ? | i | -1%[70.6 µM] | ?
O=C1Nc2ccc(-c3ccccc3)cc2C(=O)N2CCN(C(=O)c3cccnc3)C[C@H]12 | -43%[88.5 µM] | -27%[174 µM] | i | 0%[70.6 µM] | -24%[172 µM]
COc1ccccc1-c1cccc(CN2CCCC(C(=O)NCc3cccc(C(F)(F)F)c3)C2)c1 (centres undefined) | i | 16µM* | . | . | 14µM*
CCOCCCNC(=O)N1[C@@H]2CC[C@H]1CC(NC(=O)c1ccc(F)cc1)C2 (some centres undefined) | i | -18% | i | -3% | -8%
CC(C)Oc1ccc(CNC(=O)c2ccc(Cn3ccn4nc5c(c4c3=O)CCCC5)cc2)cc1 | -16% | ? | i | ? | 35µM*
COc1ccc(-c2nnc(C[C@@H]3C[C@@H](C(C)C)[C@H](CNCc4cccnc4)C=C3C)o2)cc1 | 5% | ? | i | -30% | ?
COc1ccc(CN2C(=O)CO[C@H](c3ccc(NC(=O)c4ccc(OC)cc4)cc3)[C@H]2CO)cc1 | 1% | ? | ? | 8% | ?
CCCN1C(=O)CCc2cc(NC(=O)c3ccc(C)s3)ccc21 | -2% | ? | ? | -10% | 35µM*
CN1C(=O)CC(C(=O)O)C12CCN(C/C=C/c1ccccc1)CC2 (centres undefined) | -23% | -8% | i | -5% | -25%
COc1cccc(CN2C[C@@H]3C(=O)N(CCN4CCc5ccccc5C4)C(=O)[C@@H]3C2)c1 | i | -25% | i | -8% | ?
COCCN1Cc2nc(-c3ccc(OC)c(F)c3)ccc2OCC1=O | i | ? | i | 0%[70.6 µM] | -23%[172 µM]
COc1ccc(NC(=O)c2ccc3c(c2)C2(CCCN(C)C2)CN3Cc2cccnc2)cc1 (centres undefined) | i | 32µM* | i | 1% | -14%
C#CCNC(=O)c1cc(C(C)(C)C)c2cccn2n1 | -15%[88.5 µM] | -16%[138 µM] | . | . | -30%[172 µM]
OCC1CN(c2ncccn2)CC12CCN(Cc1c[nH]c3ccccc13)CC2 (centres undefined) | ? | -11% | i | 1% | -5%
